Sampled rows, rich in hits. Any-hit rate of the full collection: about 3.2%.
LmPK inhibitor – qHTS Assay for Inhibitors of Leishmania Mexicana Pyruvate Kinase (LmPK); Q27686; purified LmPK, Kinase-Glo ATP luminescence, 1 h; Potency, µM (highest dose often 57.5 µM), for inactives: top-dose activity change, negative = inhibition, usual class: inhibitors; actives 0.37% (n = 290,000)
Target sequence (Q27686 whole entry, looked up): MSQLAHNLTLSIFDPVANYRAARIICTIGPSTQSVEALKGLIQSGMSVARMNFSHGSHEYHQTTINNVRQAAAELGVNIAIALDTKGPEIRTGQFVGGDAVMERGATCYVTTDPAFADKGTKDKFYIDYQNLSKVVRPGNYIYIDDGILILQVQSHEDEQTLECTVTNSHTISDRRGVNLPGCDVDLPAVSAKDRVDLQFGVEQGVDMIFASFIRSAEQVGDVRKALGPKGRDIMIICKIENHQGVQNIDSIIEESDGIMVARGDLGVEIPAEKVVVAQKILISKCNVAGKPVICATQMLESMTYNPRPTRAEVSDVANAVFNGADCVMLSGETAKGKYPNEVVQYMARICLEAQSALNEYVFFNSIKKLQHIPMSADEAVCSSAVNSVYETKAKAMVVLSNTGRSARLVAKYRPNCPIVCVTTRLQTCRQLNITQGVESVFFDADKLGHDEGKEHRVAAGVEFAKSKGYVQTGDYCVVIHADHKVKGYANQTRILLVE
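Kinase-Glo luminescence read after 1 h RT reaction of 0.1 nM LmPK with 0.5 mM PEP and 0.1 mM ADP. Activity scaled between uninhibited and enzyme-free controls.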
Sm TGR inh – qHTS Assay for the Inhibitors of Schistosoma Mansoni Peroxiredoxins; purified TGR, DTNB reduction, TNB absorbance 405 nm; Potency, µM (highest dose often 114 µM), for inactives: at the highest dose activity change, negative = inhibition, actives largely listed as inhibitors; actives 3% (n = 360,000); AID 485364, 2010; also: nearly all actives have a fitted effect of over 60% in size
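First, TGR (20 nM dispensed) and NADPH were mixed with compound. Second, a 15 min room-temperature incubation followed. Third, further NADPH and then DTNB were added to start the reaction. Finally, TNB absorbance was monitored kinetically.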
TbPYK inhibitor – qHTS of Trypanosoma Brucei Inhibitors; actives 0.12% (n = 410,000); AID 624173, 2012; Potency, µM (top dose mostly 76.8 µM), for inactives: top-dose activity, negative = inhibition, actives largely listed as inhibitors; TbPYK enzyme, Kinase-Glo Plus ATP luminescence, 45 min; also: nearly all actives have a fitted effect of over 50% in size
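Glycolytic pyruvate kinase of T. brucei was incubated with substrate, test compound and 130 uM ADP for 45 minutes at room temperature. Luminescent Kinase-Glo Plus signal was measured after 10 minutes.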
RE007 growth inh – qHTS Assay for Inhibitors of the HIV-1 protein Vpr; S. pombe RE007 Vpr strain, BacTiter-Glo ATP luminescence, 24 h; Potency, µM (doses to about 92.2 µM), for the others: at the highest dose activity change, negative = less growth, usual class: inhibitors; actives 0.21% (n = 360,000); active = well fitted falling curve with a large enough effect; inconclusive = small, poorly fitted or top-dose-only effect; inactive = no such curve, though single readings can be large or run the other way; also: nearly all actives have a fitted effect of over 50% in size
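Fission yeast strain RE007, carrying one chromosomally integrated HIV-1 vpr copy, was seeded at OD 0.01 in PMG+AL medium with 23 nL pinned compound. After 24 h at 30 °C and 99% humidity, viability was read by BacTiter-Glo luminescence.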
AMA1 RON2 block – qHTS for Inhibitors of AMA1-RON; Towards Development of Antimalarial Drug Lead: Primary Screen. AlphaScreen AMA1-biotinylated RON2 peptide binding. Potency, µM (top dose mostly 58.2 µM), for inactives: at the top dose activity change, negative = inhibition, actives largely listed as inhibitors. actives 0.2% (n = 360,000). AID 720542, 2013;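 also: 0% = vehicle wells and -100% = peptide control; nearly all actives have a fitted effect of over 45% in size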
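AMA1 (3D7) with his tag at 25 nM final met compounds first, then biotinylated RON2 peptide at 25 nM; detection used donor plus acceptor beads, 10 µg/mL apiece, read by AlphaScreen after 30 min at room temperature.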
Numbers without * were called inactive; u = inconclusive; x = no result given; [ ] = remark or other dose. Unless noted, calls follow the shape of the dose curve; as a rule, active = well fitted curve in the direction sought with a large enough effect; inconclusive = small, poorly fitted or top-dose-only effect, or another doubt; inactive = no such curve, though single readings can be large; an effect the other way counts as inactive or inconclusive. Unless noted, % is scaled to controls: 0 for no effect and ±100 for the full control effect; potency is read from the fitted curve at half-maximal effect.

SMILES | LmPK inhibitor | Sm TGR inh | TbPYK inhibitor | RE007 growth inh | AMA1 RON2 block
O=C(CSc1ccc(-c2ccco2)nn1)NCc1ccc(F)cc1 | -1% | 35µM* | 4% | -15% | -3%
O=C1CNC(=S)N1CCOc1ccccc1 | 3% | -2% | 1% | 10% | 21%
CCOCCCNC(=O)c1ccc2c(=O)n(CCc3ccccc3)c(=O)[nH]c2c1 | x | 6% | -2% | x | x
Cc1ccc(N(C(=O)CCl)C(C(=O)NC2CCCCC2)c2cccnc2)cc1C (stereo not drawn) | 0% | 14µM* | -5% | 3% | -6%
CCCOc1ccc(N2C(=O)CC(NCCNc3ccc([N+](=O)[O-])cn3)C2=O)cc1 (stereo not drawn) | 0% | 8.9µM* | 1% | u | 26%
CCn1nc([N+](=O)[O-])c(C(C#N)c2nc3cc(C(F)(F)F)ccc3s2)c(Cl)c1=O (stereo not drawn) | u | 4µM* | -8% | -18% | u
Cc1ncc(C[n+]2csc(C)c2C)c(N)n1 | 6% | 25µM* | 5% | 74% | -6%
COc1ccc(-c2noc(CSc3nc(N)cc(=O)[nH]3)n2)cc1OC | x | 10% | 1% | x | x
CCCn1c(CCC(=O)O)ccc1-c1cccs1 | 4% | 3.5µM* | -5% | 0% | -21%
CC(OC(=O)c1cc(O)c2ccccc2c1O)C(=O)Nc1ccc(C(N)=O)cc1 (stereo not drawn) | x | 22µM* | u | u | -17%
CCN1C(=O)N/C(=C/c2ccc(C)o2)C1=O | 2% | 35µM* | -37% | 8% | 11%
CN(C)S(=O)(=O)c1ccc(C(=O)NCC(c2cccs2)N2CCOCC2)cc1 (stereo not drawn) | x | 56µM* | 3% | 20% | -22%
FC(F)(F)c1ccc(Cl)c(-n2c(Cc3cccs3)n[nH]c2=S)c1 | 8.9µM* | 9% | u | 17% | 95%
O=C1[C@@H]2C(c3cccnc3)=NO[C@@H]2C(=O)N1c1ccc2ccccc2c1 | -2% | 3.5µM* | -8% | 14µM* | -4%
Cc1ccc(CN(C(=O)c2ccc(F)cc2)c2ccccn2)o1 | x | -4% | -6% | x | x
Cc1ccc(Cl)cc1N(C)C(=O)c1cc2ccc3cccnc3c2[nH]1 | x | 8% | -10% | x | x
CCOC(=O)C(NC(=O)c1cccc(Cl)c1)(Nc1sc2c(c1C(N)=O)CCC2)C(F)(F)F (stereo not drawn) | 2% | 40µM* | -11% | -5% | -5%
COc1cc(NS(=O)(=O)c2ccc(NC(=O)c3ccco3)cc2)nc(OC)n1 | 4% | 6% | -5% | -5% | -7%
Cc1ccc(C(=O)c2cn(Cc3ccc(F)cc3)c3nc(C)ccc3c2=O)cc1 | x | -4% | -15% | x | x
COc1ccc(CS(=O)(=O)/C(Cl)=C(/Cl)C(=O)Nc2ccc(OC)nc2)cc1 | 3% | 10µM* | 0% | u | -5%
CC(=O)N(\C=C/C=C/C=C1\Sc2ccccc2C1=O)c1ccccc1 | 14% | 16µM* | -14% | -6% | -2%
Cc1ccn2c(=O)c(C(=O)NCCc3ccccc3)c(O)nc2c1 | x | 6% | -2% | x | x
O=C(O)CSc1cc(NS(=O)(=O)c2ccc(Cl)cc2)c2ccccc2c1O | u | 7.1µM* | u | u | -22%
Cc1ccc(C(=O)Nc2cc(=O)n(C)c(=O)n2C)o1 | 2% | -15% | -4% | -2% | -3%
Nc1ccc2nc(-c3ccccc3)[nH]c2c1 | 14µM* | 1% | -12% | -6% | -12%
SMILES | LmPK inhibitor | Sm TGR inh | TbPYK inhibitor | RE007 growth inh | AMA1 RON2 block
Cc1cc(Cl)ccc1NC(=O)CSc1nnc(-c2ccncc2)n1Cc1ccco1 | -1% | 45µM* | 0% | -9% | -10%
O=S(=O)(Nc1ccc(Cl)cc1NS(=O)(=O)c1ccccc1)c1ccccc1 | x | x | 5% | -1% | 39%
CC(C)Nc1nc(Cl)nc(N(C#N)CN2C(=O)c3ccccc3S2(=O)=O)n1 | 5% | 20µM* | -4% | -1% | 1%
COc1cc(-n2c(-c3ccccc3)n[nH]c2=S)c(OC)cc1Cl | -9% | 1% | 3.5µM* | 7% | 12%
Cc1ccc(-c2nnc(N(C)C(=O)c3cccnc3)s2)cn1 | -4% | 15% | -6% | -11% | -3%
CCOC(=O)/C(C#N)=C/C1=C(N2CCCC2)CC(C)(C)OC1 | -2% | -15% | 0% | 17% | 12%
COc1ccc(S(=O)(=O)Nc2cc(SCC(=O)O)c(O)c3ccccc23)cc1 | u | 3.5µM* | u | -26% | u
CCNc1ccc(Br)cc(C(=O)/C=C/c2c(Cl)cccc2Cl)c1=O | -2% | 0.89µM* | 1% | -1% | u
CN(C)C(=O)C(=O)c1c(-c2ccccc2)cc2ccccn12 | 4% | -2% | -2% | 9% | 7%
COc1cccc(CNC(=O)Cc2c(C)c3c(cc(C)c4c(C)coc43)oc2=O)c1 | x | -1% | 0% | x | x
CC(C)(C)c1ccc(C(=O)NCC(c2cccs2)S(=O)(=O)c2cccs2)cc1 (stereo not drawn) | x | 35µM* | 1% | x | x
O=C(COC(=O)/C=C/c1ccco1)NC1CCCCC1 | x | 13µM* | -1% | -29% | -5%[11.6 µM]
CC(=O)c1ccc(NC(=O)CN2C(=O)c3cccnc3Sc3ccccc32)cc1 | x | 0% | -3% | x | x
CCOc1ccc(NC(=O)Cn2nc(CC)n3c(cc4sccc43)c2=O)cc1 | x | 13% | 2% | x | x
c1ccc2[nH]c(-c3cscn3)nc2c1 | u | 10% | -6% | -11%[18.4 µM] | 9%
Cc1nnc2sc(-c3csc4c3CCCC4)nn12 | -3% | 1% | 2% | -19% | 4%
CCN(C(=S)Nc1cccnc1)c1ccccc1 | 1% | 25µM* | 1% | -2% | 0%
Cc1nn(C(=O)c2cccc(F)c2)c(C)c1S(=O)(=O)N1CCOCC1 | x | u | 3% | x | x
O=C(Nc1ccc(Br)cc1F)c1ncoc1-c1ccco1 | x | -15% | -21% | x | x
CC(=O)c1ccc(NC(=O)C2=CC(c3ccc(C)cc3)=NS(=O)(=O)N2C)cc1 | x | 3% | 8% | x | x
O=C(COC(=O)/C=C/c1ccc(Br)o1)NC1CCCCC1 | x | 13µM* | -12% | 1% | -1%
CCOC(=O)c1ccc(COC(=O)c2ccc3c(c2)-c2ccccc2C3=O)cc1 | 8% | 8% | 3% | 10% | -1%
NC(=O)N/N=C/c1sc(=O)n(-c2ccccc2)c1Cl | 2% | 32µM* | -6% | -22% | -1%
CCC(C)Sc1oc(-c2ccco2)nc1S(=O)(=O)c1ccc(Cl)cc1 (stereo not drawn) | x | -13% | -6% | x | x
O=C(c1ccc(CS(=O)(=O)c2ccc(Br)cc2)o1)N1CCC2(CC1)OCCO2 | 3% | 35µM* | -7% | -8% | -6%
Cc1nc([N+](=O)[O-])c(C(=O)OCc2ccccc2Br)n1C | 5% | -1% | -2% | 8% | 11%

Screens from PubChem BioAssay.
